Laboratory results published in PubChem BioAssay (NCI).
Several values for one entry are separate records, joined by “and”; a condition that tells them apart may be missing. Identical values can stand only once. About 83,000 compounds went through this panel and 20% of them were active in at least one assay; those are over-represented in the sample as a whole.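 Single-concentration screen, 48 h exposure, 96-well plates. Endpoint: percent growth. Below 10 = active.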 Activity calls are given as the source filed them. Where a SMILES comes first, the peptide text is derived from it.

tested on: HOP-92 NSCLC; experiment: NCI-60 one-dose screen, 48 h (100 = growth as untreated, 0 = no growth, -100 = all killed); settings: 10 µM
Description: Growth inhibition of the HOP-92 human Non-Small Cell Lung tumor cell line is measured as a screen for anti-cancer activity. Cells are grown in 96 well plates and exposed to the test compound for 48 hours. Compounds are tested at a single concentration, which is 10^-5 M for most compounds. The reported endpoint is percent growth (GI% or GIPRCNT), where numbers from 0 - 100% represent growth inhibition, and numbers from -100% - 0 represent cell death. For example, a value of 40 represents 60% growth inhibition. A value of 0 means no net growth occurred over the course of the experiment. A value of -40 indicates 40% of cells at the beginning of the experiment died by the end of the experiment. A value of -100 means all cells are dead at the end of the experiment.
NCI-60 Human Tumor Cell Lines Screen was performed using the standard one-dose NCI protocol, which is described in more detail at https://dtp.cancer.gov/discovery_development/nci-60/default.htm.
Compounds with GIPRCNT values below 10 were considered active. Activity score was based on GIPRCNT using the following formula: […]
Score is 0 for GIPRCNT values of 100 or above, 50 for GIPRCNT values of 0, and 100 for GIPRCNT values of -100.

| SMILES | growth |
| --- | --- |
| O=C(CO)C(O)C(O)C(O)C(O)CO (stereo not given) | 116% (inactive) and 105% (inactive) |
| CC[C@H](CC[C@@H](C)[C@H]1CC[C@H]2[C@@H]3CC=C4C[C@@H](O)CC[C@]4(C)[C@H]3CC[C@]12C)C(C)C | 83.5% (inactive) |
| Oc1ccc(Cc2ccccc2Cl)c(O)c1 | 89.4% (inactive) |
| COc1cc(C(O)C2C(=O)OCC2C2(c3ccc4c(c3)OCO4)SCCCS2)cc(OC)c1OC (stereo not given) | 77.8% (inactive) |
| O=C1c2c(O)ccc(O)c2C(=O)c2c(NCCNCCO)ccc(NCCNCCO)c21 | -56.9% (active) |
| CC(C)(O)C(=O)O | 91.7% (inactive) |
| CC1CCC2(C(=O)O)CCC3(C)C(=CCC4C5(C)CCC(O)C(C)(C)C5CCC43C)C2C1C (stereo not given) | 42.5% (inactive) and 65.8% (inactive) |
| O=CN1CCCCC1 | 120% (inactive) |
| CCOC(=O)c1c(C)cc(=O)oc1C | 80.7% (inactive) |
| O=c1[nH]cnc2c1ncn2C1OC(CO)C(O)C1O (stereo not given) | 84.1% (inactive) and 79.4% (inactive) and 115% (inactive) |
| CC(=O)NCC(=O)c1ccc([N+](=O)[O-])cc1 | 108% (inactive) |
| O=C(Cc1ccccc1)c1ccc(O)c(Cl)c1 | 57.6% (inactive) |
| CC(=O)OC(C)C(=O)NCC(C)O (stereo not given) | 98% (inactive) |
| OCC1OC(O)C(O)C(O)C1O (stereo not given) | 85.9% (inactive) |
| CC(C)NC(=O)N/C=C(\C#N)C(N)=O | 96.6% (inactive) |
| N#CC(C#N)N=Nc1ccc(Cl)cc1 | -15.1% (active) |
| CN(C)c1ccc(/C=C\C(=O)c2ccccc2)cc1 | 103% (inactive) and 99.8% (inactive) and 86.1% (inactive) |
| O=c1n(CC2CO2)c(=O)n(CC2CO2)c(=O)n1CC1CO1 (stereo not given) | 75.9% (inactive) |
| Cc1cc(-c2ccc(N=Nc3ccc4c(S(=O)(=O)O)cc(S(=O)(=O)O)c(N)c4c3O)c(C)c2)ccc1N=Nc1ccc2c(S(=O)(=O)O)cc(S(=O)(=O)O)c(N)c2c1O | 67.1% (inactive) |
| CC1=C/C(O)CC(=O)Cc2nc(co2)C(=O)N2CCC=C2C(=O)OC(C(C)C)C(C)/C=C\C(=O)NC/C=C\1 (stereo not given) | 88.7% (inactive) |

| SMILES | growth |
| --- | --- |
| CN1CNC(=O)NC1 | 94.1% (inactive) and 95.6% (inactive) |
| ClCCOCCOc1ccc(C2CCCCC2)cc1 | 87.9% (inactive) |
| c1ccc2c(c1)OC1OC2Oc2ccccc21 | 101% (inactive) |
| Nc1nc(N)c2[nH]cnc2n1 | 78.5% (inactive) |
| Cc1cc(-c2cc(C)c(O)c(C)c2)cc(C)c1O | 77.1% (inactive) |
| CC(=O)OCC1OC(OC(C)=O)C(OC(C)=O)C(OC(C)=O)C1OC(C)=O (stereo not given) | 102% (inactive) and 98.9% (inactive) |
| CC1CCC2(OC1)OC1CC3C4CC=C5CC(O)CCC5(C)C4CCC3(C)C1C2C (stereo not given) | 26.6% (inactive) |
| O=C1C=C(Nc2ccccc2)c2ccccc2C1=O | 89.7% (inactive) |
| COc1ccc(C(=O)CC(c2ccccc2)C(C#N)c2ccccc2)cc1 (stereo not given) | 67.8% (inactive) |
| CCCCOc1ccc(Nc2cc(Cl)ccc2C(=O)O)cn1 | 74.8% (inactive) |
| COc1ccc(N/C=C/C2=[N+](C)c3ccccc3C2(C)C)c(OC)c1 | 69.5% (inactive) |
| O=C1CSC2=NCCN12 | 112% (inactive) and -2.23% (active) |
| CN(C)CC1CCCCCC(CN(C)C)C1=O (stereo not given) | 73.2% (inactive) |
| Cc1ccc(=O)[nH]n1 | 85.1% (inactive) |
| CCCCNc1ccc(Nc2ccccc2)cc1 | 63.7% (inactive) |
| C#CCOC(=O)Nc1ccccc1 | 102% (inactive) |
| Cn1cnc([N+](=O)[O-])c1Sc1ncn[nH]1 | 101% (inactive) |
| CCN(CCNS(C)(=O)=O)c1ccc(N)c(C)c1 | 84.4% (inactive) |
| NC(Cc1ccccc1)C(=O)NC(Cc1ccccc1)C(=O)O (stereo not drawn) (H-Phe-Phe-OH; configuration not given here) | 97.6% (inactive) |
| Nc1ncnc2c1ncn2C1OC(COP(=O)(O)O)C(O)C1O (stereo not given) | 103% (inactive) |
